Screening data: PubChem, National Center for Advancing Translational Sciences (NCATS)
The list is not random: actives were taken first. Their share in the collection is about 21%.
Pf growth 96h: inhibits malaria parasite growth, 96 h | 6.9% of 320,000 active | Potency, µM (series often up to 28.7 µM), for inactives: at the highest dose activity change, negative = inhibition, most hits filed as inhibitors | AID 504834 | P. falciparum luciferase reporter growth, 96 h; note: potency is the fitted concentration of half-maximal effect; % is set by controls: 0 for no effect and ±100 for the full control effect
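P. falciparum expressing integrated firefly luciferase, in erythrocytes at 2% hematocrit, 0.05% parasitemia, incubated with compounds 96 h at 37 C, 5% CO2. Growth inhibition read as loss of luminescence; two-generation exposure targets delayed-death apicoplast inhibitors.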
HCV inh: inhibitors of hepatitis C virus infection; Huh7.5.1 HCVcc-Cre infection, luciferase reporter, 44 h; Potency, µM (titrated, usually from 41.8 µM), without a hit: at the highest dose activity change, negative = inhibition, hits mostly inhibitors; 3.4% of 340,000 active; AID 651820; note: potency is the fitted concentration of half-maximal effect; % is set by controls: 0 for no effect and ±100 for the full control effect
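Whole-lifecycle infectious HCVcc-Cre system; cells 1,000/well, compound then virus (~0.5 moi) added 4 h after plating, 44 h culture. Luciferase read 15 sec following 15 min substrate incubation, room temp.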
Shiga inhibitor: Shiga toxin inhibition; Vero cells, Shiga toxin protein synthesis inhibition reporter; inhibition, % at 38.7 µM; 9.2% of 290,000 active; in the data active = inhibition mostly above about 28%, no sharp cut-off; inactive = mostly below about 43%; note: 0% is about no effect
Pf growth 48h: inhibits P. falciparum growth in the first generation, 48 h; P. falciparum luciferase growth in erythrocytes, 48 h; Potency, µM (titrated, usually from 28.7 µM), for the others: top-dose activity change, negative = inhibition, most hits filed as inhibitors; 5.9% of 310,000 active; note: potency is the fitted concentration of half-maximal effect; % is set by controls: 0 for no effect and ±100 for the full control effect
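Read-out is firefly luciferase luminescence from an integrated reporter in P. falciparum, so falling signal marks reduced parasite growth. Infected erythrocytes were at 2% hematocrit and 0.1% parasitemia (final) in Albumax-supplemented RPMI 1640.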
CHX counter: affects cycloheximide protein synthesis inhibition readout, counter-screen; cell reporter, cycloheximide protein synthesis inhibition counterscreen; max response, %; 12% of 300,000 active; in the data active = max response mostly above about 13%, no sharp cut-off; inactive = mostly below about 14%; note: read at 38.3 µM for the half of the compounds with a filed dose; 0% is about no effect
HCMV antiviral: inhibitors of human cytomegalovirus. 4.5% of 410,000 active. activity change, negative = inhibition, % at 57.5 µM. AID 1259415. HFF cells, HCMV-luciferase reporter, 72 h; active compounds read low; in the data active = activity change below about -60%; inconclusive = no clear call, values can overlap the other calls; inactive = above about -39%; note: % is set by controls: 0 for no effect and ±100 for the full control effect
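After 16 h attachment at 37C, HFF cells received test compound and HCMV-luciferase (1 PFU/cell); reporter luminescence read 72 h later, data normalized against buffer-only and known inhibitor Salinomycin.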
An asterisk follows results filed as active; i = inactive; ? = inconclusive; nt = no result given. Unless noted, calls come from the whole dose curve; as a rule, active = well fitted inhibition curve with a large enough effect; inconclusive = small, poorly fitted or top-dose-only effect, or another doubt; inactive = no such curve, though single readings can be large or run the other way.

SMILES	Pf growth 96h	HCV inh	Shiga inhibitor	Pf growth 48h	CHX counter	HCMV antiviral
Cc1nc(C(=O)NC2CCOCC2)sc1C1(C)CC(c2ccccc2)=NO1 (centres undefined)	32.8%	0.8%	21.6	40.1%	10.5*	4.6
COc1cccc(N2C(=O)CC(NNC(=O)c3cccs3)C2=O)c1 (centres undefined)	37.7%	-12.1%	43.1*	18.7%	19.0*	-13.9
Cc1oc2ccc(O)c(CN3CCN(Cc4ccccc4)CC3)c2c1C(=O)Nc1cccc(Cl)c1C	nt	nt	nt	nt	nt	-19.0
COc1ccc(S(=O)(=O)NNC(=O)C2Cc3c(ccc4ccccc34)O2)cc1 (centres undefined)	58.6%	?	-9.4	36.1%	-3.3	10.9
CCCOc1ccc(C(=O)N2CCCc3ccccc32)cc1	nt	?	19.0	?	14.9*	-6.1
CC1CC(=O)N(c2ccc(NCCc3ccc(O)cc3)c([N+](=O)[O-])c2)C1=O (centres undefined)	-7.2%	?	41.2*	?	22.1*	29.1
COc1cc(C(=O)NCCCN2CCCC2=O)cc(Br)c1OCc1ccccc1	?	?	nt	9.28µM*	nt	-26.0
CC1=C(c2ccc(C)c(C)c2)S(=O)(=O)N=C1N1CCC(C(=O)N2CCC(C)CC2)CC1	nt	nt	nt	nt	nt	2.5
COc1ccc(-c2ccc([C@H]3[C@@H]4C=CCC[C@@]4(C)C(=O)N3Cc3ccccc3)c(F)c2)cc1OC	?	?	35.6	?	36.6*	271.0
Clc1ccc2nc(-c3ccccc3)c(CN3CCOCC3)n2c1	?	-15.2%	54.6	4.7%	11.5	-11.7
O=c1cc(Nc2ccc3c(c2)OCO3)[nH]c(=O)n1-c1ccc(Br)cc1	85.0%	?	16.5	?	-1.9	-77.7*
COc1ccc(NS(=O)(=O)c2ccc(NS(=O)(=O)c3ccc4c(c3)OCCO4)cc2)cc1	nt	nt	nt	nt	nt	17.8
Cc1cccc(NS(=O)(=O)c2cccc(C(=O)N3CCN(C/C=C/c4ccccc4)CC3)c2)c1	10.4µM*	?	nt	11.7µM*	nt	2.5
Cc1cccc(C(c2sc3nc(-c4ccco4)nn3c2O)N2CCN(c3ccccc3F)CC2)c1 (centres undefined)	nt	nt	nt	nt	nt	13.3
O=C(NCC(c1cccs1)N1CCOCC1)C1CCN(S(=O)(=O)c2ccccc2C(F)(F)F)CC1 (centres undefined)	?	-19.8%	-7.8	?	-0.4	58.9
COc1ccc(CC(=O)Nc2c3c(nn2C(C)(C)C)CS(=O)(=O)C3)cc1OC	8.3%	nt	-7.1	28.7%	1.1	nt
Cc1nc(C(=O)NC2CCOCC2)sc1C1(C)CC(c2cccc([N+](=O)[O-])c2)=NO1 (centres undefined)	9.1%	?	-6.4	-4.3%	-0.1	8.9
Cc1ccc2c(c1)Oc1ccc(NC(=O)CCCl)cc1C(=O)N2	0.294µM*	?	-7.0	?	-4.5	-90.5*
CCCCOCC1CN(CCCC)S(=O)(=O)c2c(cccc2N2CCCC2)O1 (centres undefined)	nt	nt	nt	nt	nt	-31.6
Cc1ccc(NC(=O)C2CC(O)CN2C(=O)OCc2ccccc2)c(C)c1 (centres undefined)	?	17.4%	9.4	31.2%	-4.7	-62.9*
CC(C)Cn1c(N)c(C(=O)COC(=O)c2cc(-c3ccccc3)nc3ccccc23)c(=O)n(C)c1=O	11.7µM*	?	-8.3	?	-3.2	-14.2
O=C(NCC1CCN(c2ccc(S(=O)(=O)N3CCOCC3)cc2)CC1)Nc1ccccc1	?	-17.3%	-2.7	?	-3.6	?
COc1cc(NC(=O)c2ccc(C)cc2C)ccc1NC(=O)c1cccs1	70.4%	?	21.0	16.4%	27.2	-14.1
OC(c1ccc(-c2ccccc2)cc1)c1ncc(-c2ccccc2F)[nH]1 (centres undefined)	nt	nt	nt	nt	nt	2.1
COc1ccc(C(=O)NC(=C(Cl)Cl)S(=O)(=O)c2ccc(C)cc2)cc1	0.4%	-10.5%	38.7	5.0%	21.5*	35.3
SMILES	Pf growth 96h	HCV inh	Shiga inhibitor	Pf growth 48h	CHX counter	HCMV antiviral
Cc1ccc(S(=O)(=O)N2CCC(=O)N([C@H](COCc3ccc(C(F)(F)F)cc3)Cc3ccccc3)CC2)cc1	nt	nt	i	nt	9.2	-24.6
Cc1cc(Nc2ccccc2)n(C(=O)c2ccc(Cl)cc2)n1	?	-2.9%	71.7*	-14.5%	34.6*	9.9
COc1ccc(Cl)cc1NC(=S)NNC(=O)C1(C)CC1(Cl)Cl (centres undefined)	-2.8%	13.8%	-11.7	0.0%	2.1	-26.9
O=C(NC(=S)Nc1ccc(N2CCOCC2)c(Cl)c1)c1cccs1	2.33µM*	-14.2%	59.7*	?	30.3*	-20.9
Cc1cc(CC(=O)O)c(C)n1-c1ccc(Cl)cc1	10.7µM*	nt	nt	?	nt	1.2
Cc1cc(NCCCO)n2c(nc3ccccc32)c1C#N	?	-11.3%	-18.4	10.4µM*	-3.7	-22.6
CCNC(=O)CON=C1c2ccccc2-c2ccccc21	-8.5%	?	3.3	8.1%	5.2	-39.7
O=C(O)c1cn(-c2ccc(F)cc2)c2cc(Cl)c(F)cc2c1=O	?	0.1%	-5.1	3.5%	-1.8	-60.9*
CC(C)N=C1NN=C(c2cccs2)CS1	101.8%	11.0%	54.3*	449.8%	34.6*	72.1
CCOC(=O)/C(=C/c1cn(C)c2ccccc12)NC(=O)c1ccccc1	?	-11.1%	19.4	-18.2%	8.6	14.7
O=C(Nc1cc2c(ccc3ccccc32)oc1=O)C1CCCCC1	34.2%	15.9%	11.3	14.1%	4.0	40.9
CCOC(=O)N1CCN(C(=O)COC(=O)c2ccccc2NCCO)CC1	-4.7%	?	nt	0.1%	nt	33.2
Cc1cc(C)c(C(=O)N2CCCC(CNC(=O)C3(c4ccc(Cl)cc4)CC3)C2)c(=O)[nH]1 (centres undefined)	?	3.8%	-4.2	23.2%	1.3	-3.4
COc1ccccc1OCC(=O)Nc1ccc2c(c1)C(=O)N(CC1CCCO1)C2=O (centres undefined)	41.8%	11.1%	24.4	-16.6%	1.3	-7.3
CC(=O)Nc1ccc(SCC(c2ccccc2)N2CCN(C)CCC2=O)cc1 (centres undefined)	nt	nt	116.0*	nt	67.9*	nt
CC(=O)Nc1ccc2c(COC(=O)CC3Sc4ccccc4NC3=O)cc(=O)oc2c1 (centres undefined)	-6.3%	14.4%	31.7	-12.5%	17.5	-7.1
O=C(NCCC1CCCC1)c1cccs1	-24.3%	-7.6%	45.0*	87.3%	40.2*	77.8
O=C(N[C@H]1CCC(=O)N([C@H](CSc2ccccc2)Cc2ccccc2)CC1)OCc1ccccc1	8.28µM*	?	10.4	?	6.8	-3.1
Cc1cc(C(=O)N2CCN(C/C=C/c3ccccc3)CC2)cs1	nt	?	20.8	-7.5%	14.9	-1.9
O=C(COc1ccccc1Cl)NC(=O)NC1CCCCC1	-3.8%	6.4%	nt	33.3%	nt	-26.7
COc1ccccc1Oc1ccc(S(=O)(=O)NCc2ccccn2)cc1	10.4µM*	?	22.6	2.4%	2.6	?
COc1cccc(NC(=O)CN2CCN(CC(=O)Nc3ccc(F)cc3)CC2)c1	-8.7%	1.2%	-7.1	-7.6%	-4.4	57.4
Cc1ccc(C)c(S(=O)(=O)N2CCN(c3nc(CN4CCOCC4)nc4sc(C)c(C)c34)CC2)c1	11.7µM*	?	nt	11.7µM*	nt	-13.2
Cc1ccc2c(CNCc3cccc(Cl)c3)c(C(=O)O)n(Cc3ccc(F)cc3Cl)c2c1	nt	nt	nt	nt	nt	6.8
